Reference: PubChem BioAssay (NCATS)
Records with an inconclusive call do not appear. Activity calls are given as the source filed them. Calls follow the shape of the dose curve; as a rule, active = well fitted activation curve with a large enough effect in the main read-out, with a control signal flat (not every such curve was filed as active); inconclusive = small, poorly fitted or top-dose-only effect, or effect the other way, or a change in a side signal; inactive = flat fitted curve, though single readings scatter.

The compounds below were run against 3',5'-cyclic-AMP phosphodiesterase 4B (Homo sapiens) (UniProt Q07343) (assay: qHTS Assay for Inhibitors of PDE-IV (AID 607; as to activation (PDE inhibition): % of control where 0% means no effect)). Settings: HEK293 ACTOne CNG channel cells, membrane potential fluorescence; series mostly up to 22.9 µM; activation (PDE inhibition): at the top concentration.
Text: NIH Chemical Genomics Center [NCGC]
NIH Molecular Libraries Screening Centers Network [MLSCN]
The cyclic nucleotide phosphodiesterases (PDEs) are proteins that catalyze hydrolysis of 3', 5'-cyclic nucleotides, such as cyclic adenosine monophosphate (cAMP) and cyclic guanosine monophosphate (cGMP), to their corresponding 5'-nucleotide monophosphates. These enzymes play an important role in controlling cellular concentrations of cyclic nucleotides and have a central role in a variety of intracellular signaling events. cAMP PDEs are emerging as a promising class of drug targets in asthma and cardiovascular disease therapeutic areas.
There are no commercially available cell-based screening assays for PDE inhibitors: currently biochemical assays are done using pure substrates (cAMP or cGMP) and purified recombinant PDE enzymes. As with other biochemical screens on intracellular targets, false positives and false negatives may result from issues involving cell membrane permeability, cellular metabolism, and the like.
Here we report the development of a cell-based screening assay for cAMP phosphodiesterase (PDE) inhibitors. The assay is based on the BD ACTOne# technology (BD Biosciences) which utilizes a modified cyclic nucleotide-gated channel (CNG) to monitor intracellular cAMP changes in live cells. The CNG channel is localized on the plasma membrane, and opens when the intracellular cAMP level increases, resulting in ion flux and cell membrane depolarization. The influx of cations through the CNG channel can be quantified using membrane potential (MP) dyes. We modified the BD ACTOne technology to allow the detection of PDE inhibitors, and performed an inhibitor screen for PDE-IV, which is expressed endogenously in HEK293 cells. We optimized this assay in homogeneous 1536-well plate assay format for high throughput screening.
NCGC Assay Protocol Summary:
The medium contained 10% FBS (Invitrogen), 2 mM L-glutamine, and 250 ug/ml G418 (Cellgro) and 1 ug/ml puromycin (Clontech). ACTOneTM parental cells (BD Biosciences) were maintained in the same medium without puromycin.
The activity of the CNG channel was measured by BD ACTOneTM membrane potential dye kit (BD Biosciences). Forskolin, a positive control for cAMP activation and RO 20-1724, a PDE inhibitor, were both purchased from Sigma and solublized in DMSO.
Sequence,Parameter,Value,Description
1,Reagent,3 uL,1000 cells/well 1536 TC treated Black plate
3,Compound,0.5 uL,Kalypsys dispense RO 20-1724 100 uM final [A]
4,Reagent,3 uL,BD membrane potential dye
6,Compound,23 nL,Final concentration was 0.7nM to 22.9uM
8,Detector,EX 535 / EM 590 [B],Envision
Footnotes: [A] The stock 2 mM RO 20-1724 PDE inhibitor was made in 10 % DMSO. Parental cell line received 10 uM forskolin + 100 uM RO. [B] Envsion settings: Bottom Excitation 535/20 nm top emission 590/20, gain of 150 and 5 flashes per well.
Keywords: PDE, PDE-IV, cytotoxicity, flourescence, MLSMR, MLSCN, NIH Roadmap, qHTS, NCGC
Potency is read from the fitted curve at half-maximal effect.

3',5'-cyclic-AMP phosphodiesterase 4B (Homo sapiens), sequence (Q07343 whole entry, looked up): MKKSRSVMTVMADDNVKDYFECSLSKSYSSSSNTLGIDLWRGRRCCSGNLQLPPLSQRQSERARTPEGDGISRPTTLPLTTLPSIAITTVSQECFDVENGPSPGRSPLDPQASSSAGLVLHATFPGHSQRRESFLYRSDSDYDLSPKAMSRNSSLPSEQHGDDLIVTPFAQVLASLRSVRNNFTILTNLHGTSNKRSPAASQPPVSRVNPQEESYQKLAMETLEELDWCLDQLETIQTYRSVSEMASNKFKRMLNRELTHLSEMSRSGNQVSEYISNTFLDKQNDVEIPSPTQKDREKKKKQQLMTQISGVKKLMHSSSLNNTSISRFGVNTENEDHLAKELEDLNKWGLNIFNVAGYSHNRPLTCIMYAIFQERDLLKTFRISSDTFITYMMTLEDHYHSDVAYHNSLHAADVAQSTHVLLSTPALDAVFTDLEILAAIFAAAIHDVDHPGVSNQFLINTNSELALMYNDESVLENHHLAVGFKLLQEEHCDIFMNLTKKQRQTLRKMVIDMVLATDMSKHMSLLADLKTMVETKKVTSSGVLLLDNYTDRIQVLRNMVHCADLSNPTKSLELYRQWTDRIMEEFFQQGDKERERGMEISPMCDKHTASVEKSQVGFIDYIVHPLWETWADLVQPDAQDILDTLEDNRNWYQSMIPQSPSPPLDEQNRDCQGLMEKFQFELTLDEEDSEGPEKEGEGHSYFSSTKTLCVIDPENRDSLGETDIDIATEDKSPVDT

Row | SMILES | activation (PDE inhibition) | Potency
1 | C[N+](C)(C)CCOC(=O)CBr | -2.25% (inactive) | 
2 | CCCCCCC(C)(C)c1ccc([C@@H]2C[C@H](O)CC[C@H]2CCCO)c(O)c1 | -3.78% (inactive) | 
3 | N#CC(C#N)=Cc1cc(O)c(O)c(O)c1 | -6.72% (inactive) | 
4 | OCc1cnc[nH]1 | 12.2% (inactive) | 
5 | NNC(=O)c1ccc(O)cc1 | 1.06% (inactive) | 
6 | CC(=O)NBr | -4.58% (inactive) | 
7 | Cc1c2ccncc2c(C)c2c1[nH]c1ccccc12 |  | inactive
8 | CCCN(CCC)[C@H]1CCc2c(F)ccc(O)c2C1 |  | inactive
9 | CCCN1CCc2cc(O)cc3c2[C@H]1Cc1ccc(O)c(O)c1-3 | 5.27% (inactive) | 
10 | Cc1[nH]c2ccc(O)cc2c1CCN | -2.98% (inactive) | 
11 | NCCCP(=O)(O)O | 17.1% (inactive) | 
12 | C[N+]1(C)[C@@H]2CC[C@H]1CC(OC(=O)c1c[nH]c3ccccc13)C2 (stereo not given in full) | -27.2% (inactive) | 
13 | O=[N+]([O-])c1ccc2nc(N3CCNCC3)ccc2c1 | -10.4% (inactive) | 
14 | CN1CCc2cc(O)cc3c2[C@H]1Cc1ccc(O)c(O)c1-3 | -2.46% (inactive) | 
15 | COc1ccc2[nH]c3c(c2c1)CCNC3 | -22.4% (inactive) | 
16 | COc1ccc2[nH]cc(CCN)c2c1 | -13.2% (inactive) | 
17 | O=C1C=CC(=O)C=C1 | -7.66% (inactive) | 
18 | CC(C)NP(=O)(NC(C)C)OP(=O)(NC(C)C)NC(C)C | -5.85% (inactive) | 
19 | CC(C)(C)c1cc(O)ccc1O | -1.28% (inactive) | 
20 | CCCn1c(=O)c2[nH]c(C3CCCC3)nc2n(CCCOC(=O)c2ccc(S(=O)(=O)F)cc2)c1=O |  | 1260 nM (active)

Row | SMILES | activation (PDE inhibition) | Potency
21 | C[C@H](N)CN1CCc2ccc(Br)cc21 | -3.04% (inactive) | 
22 | C[N+]1(C)CCN(c2ccccc2)CC1 | 3.92% (inactive) | 
23 | CCCN(CCC)[C@@H]1CCc2cccc(O)c2C1 |  | inactive
24 | CP(=O)(O)C1=CCNCC1 | -4.67% (inactive) | 
25 | CN(N=O)c1ccc(O)c(O)c1 | -10.7% (inactive) | 
26 | O=S1(=O)N(CCN2CC=C(c3c[nH]c4cc(F)ccc34)CC2)c2cccc3c2N1CCC3 | -7.9% (inactive) | 
27 | CCC1(C)CC(=O)NC(=O)C1 | 13% (inactive) | 
28 | O=P(O)(O)C(Cl)(Cl)P(=O)(O)O | 8.38% (inactive) | 
29 | O=[N+]([O-])c1cc(O)c(O)c([N+](=O)[O-])c1 |  | inactive
30 | CN1CCc2cccc(Cl)c2CC1 | 9.8% (inactive) | 
31 | Cc1sc2ccccc2c1CC1=NCCN1 | 3.84% (inactive) | 
32 | c1ccc2cc(CC3=NCCN3)ccc2c1 | -3.66% (inactive) | 
33 | CCCN(CCC)C1Cc2cc(OC)c(OC)cc2C1 | 1.83% (inactive) | 
34 | c1ccc2c(c1)[I+]c1ccccc1-2 |  | inactive
35 | c1cc2c(c(NC3=NCCN3)c1)CCCC2 | 9.31% (inactive) | 
36 | NCCc1ccc(S(=O)(=O)F)cc1 | 4.67% (inactive) | 
37 | CCCN(CCC)CCc1ccc(O)c(O)c1 | -9.19% (inactive) | 
38 | CN1CCC(c2c[nH]c3ccc(O)cc23)CC1 | -3.44% (inactive) | 
39 | C[C@@H]1[C@@H]2Cc3ccc(O)cc3[C@@]1(C)CCN2CC1CC1 | 4.8% (inactive) | 
40 | O=S(=O)(O)c1cc(O)ccc1O | -10.5% (inactive) | 
